Test results published in PubChem BioAssay (EPA / NIEHS).
Where “and” joins values, the source holds several entries; their conditions need not be identical. Equal values may be shown once. The source holds several records for some structures; these can differ, active in one and inactive in another. Calls of active or inactive are those of the source. The calls were made as follows: active = hit-call score of the fitted dose curve at least 0.9, where 1 is the maximum; inactive = score below 0.9.

read-out: Macrophage colony-stimulating factor (MCSF), CSF1 (gene 1435); assay: BSK_IMphg_MCSF: BioMAP Diversity Plus: IMphg Assay for Macrophage colony-stimulating factor (MCSF) Biomarker Activity (AID 2284293); settings: primary human endothelial cells with macrophages
Description: BSK_IMphg is a cell-based, multiplexed-readout assay that uses venular endothelial cells and macrophages, a human vascular primary cell, with measurements taken at 24 hours after chemical dosing in a microplate: 96-well plate.BSK_IMphg_MCSF is an assay component measured in the BSK_IMphg assay. It measures M-CSF antibody related to regulation of gene expression using ELISA technology.Data from the assay component BSK_IMphg_MCSF was analyzed at the endpoint, BSK_IMphg_MCSF, in the positive analysis fitting direction relative to DMSO as the negative control and baseline of activity. Using a type of binding reporter, gain or loss-of-signal activity can be used to understand protein changes. To generalize the intended target to other relatable targets, this assay endpoint is annotated to the 'cytokine' intended target family, where the subfamily is 'colony stimulating factor'.
The levels of cell surface (or secreted, indicated by the prefix "s") biomarker endpoints were measured by ELISA. Overt cytotoxicity to cells in confluent adherent cultures (all systems other than the BT system) was assessed by measuring total protein levels using sulforhodamine B (SRB) staining in parallel cultures at the time of biomarker measurements, indicated as SRB endpoints. For proliferation assays for adherent cell types, individual cell types are cultured at sub-confluence and relative cell numbers quantified by SRB staining at time points optimized for each system (48 h: 3C and CASM3C systems; 72 h: BT and HDF3CGF systems; 96 h: SAg system). SRB was performed by staining cells with 0.1% SRB after fixation with 10% TCA and reading wells at 560 nm.Viability and proliferation of PBMC (T cells) was quantified by Alamar Blue reduction for the SAg and BT systems. For PBMC viability (referred to as PBMC Cytotoxicity within the assay endpoint names), cells were plated (75,000/well in a 96-well plate) and then chemical samples added for 1 h before addition of activators, SEB and TSST-1 (20 ng/mL final concentration each). Cells were incubated for 90 h. Then, Alamar Blue (20 uL/well) (Invitrogen, Cat DAL1100) was added for 6 h, and the plates were read with a fluorescence microplate reader at 546/580 nm (excitation/emission). For PBMC proliferation, cells were plated and activated as above but incubated for only 16 h prior to addition of Alamar Blue. Plates were read after 6 h.

Compound | outcome | AC50
O=C(O)C(F)(F)C(F)(F)C(F)(F)C(=O)O | inactive | –
C=C(C)C(=O)OCC(F)(F)C(F)(F)C(F)(F)C(F)F | inactive | –
O=C(O)CCC(F)(F)C(F)(F)C(F)(F)F | inactive | –
FC(F)(F)C(F)(F)C(F)(F)C(F)(F)C(F)(F)C(F)(F)CC[Si](Cl)(Cl)Cl | inactive | –
NCC(F)(F)C(F)(F)C(F)(F)C(F)(F)C(F)(F)C(F)(F)F | inactive | –
O=C(Cl)C(F)(F)C(F)(F)C(F)(F)C(F)(F)C(F)(F)C(F)(F)C(F)(F)F | inactive | –
OCC(O)CC(F)(F)C(F)(F)C(F)(F)C(F)(F)C(F)(F)C(F)(F)C(F)(F)C(F)(F)F (stereo not given) | inactive | –
C[Si](Cl)(Cl)CCC(F)(F)C(F)(F)C(F)(F)C(F)(F)C(F)(F)C(F)(F)F | inactive | –
CN(C(=O)C(F)(F)C(F)(F)C(F)(F)F)[Si](C)(C)C | inactive | –
OCCCC(F)(F)C(F)(F)C(F)(F)C(F)(F)C(F)(F)C(F)(F)C(F)(F)C(F)(F)F | – | 44.4 µM (active) and 42.1 µM (active)
NCC(F)(F)C(F)(F)C(F)(F)C(F)(F)C(F)(F)C(F)(F)C(F)(F)C(F)(F)F | inactive | –
O=S(=O)(Cl)C(F)(F)C(F)(F)C(F)(F)C(F)(F)C(F)(F)C(F)(F)C(F)(F)C(F)(F)F | inactive | –
CNS(=O)(=O)C(F)(F)C(F)(F)C(F)(F)C(F)(F)C(F)(F)C(F)(F)C(F)(F)C(F)(F)F | inactive | –
FC(F)(F)C(F)(F)C(F)(F)C(F)(F)C(F)(F)C(F)(F)C(F)(F)CCI | inactive | –
C=CC(=O)OCC(F)(F)C(F)(F)C(F)(F)COC(=O)C=C | inactive | –
O=C(O)C(F)(F)C(F)(F)C(F)(F)OC(F)(C(F)(F)F)C(F)(F)F | inactive | –
O=S(=O)(O)CCC(F)(F)C(F)(F)C(F)(F)C(F)(F)C(F)(F)C(F)(F)C(F)(F)C(F)(F)F | inactive | –
CO[Si](C)(CCC(F)(F)C(F)(F)C(F)(F)C(F)(F)C(F)(F)C(F)(F)F)OC | inactive | –
NS(=O)(=O)C(F)(F)C(F)(F)C(F)(F)C(F)(F)C(F)(F)C(F)(F)F | inactive | 4.34 µM (active)

Compound | outcome | AC50
O=C(O)C(F)(F)C(F)(F)C(F)(F)C(F)(F)C(F)(F)C(F)(F)C(F)F | inactive | –
O=C(O)C(F)(F)OC(F)(F)C(F)(F)OC(F)(F)C(F)(F)OC(F)(F)F | inactive | –
COC(F)(C(F)F)C(F)(F)F (stereo not given) | inactive | –
OCC(O)CC(F)(F)C(F)(F)C(F)(F)C(F)(F)F (stereo not given) | inactive | –
NC(=O)C(F)(F)C(F)(F)C(F)(F)F | inactive | –
OCCCCC(F)(F)C(F)(F)C(F)(F)C(F)(F)F | inactive | –
CCOC(=O)CC(=O)C(F)(F)C(F)(F)F | inactive | –
O=S(=O)(OCC(F)(F)F)C(F)(F)C(F)(F)C(F)(F)C(F)(F)F | inactive | –
NC(=O)C(F)(F)C(F)(F)C(F)(F)C(F)(F)C(N)=O | inactive | –
OCC(F)(F)C(F)(F)C(F)(F)CO | inactive | –
C=CC(=O)OCCC(F)(F)C(F)(F)C(F)(F)C(F)(F)F | inactive | –
NC(=O)C(F)(F)C(F)(F)C(F)(F)C(F)(F)C(F)(F)C(F)(F)C(F)(F)F | inactive | –
O=C(O)C(F)(F)C(F)(F)C(F)(F)OC(F)(F)F | inactive | –
NC(O)(C(F)(F)F)C(F)(F)F | inactive | –
OC(O)C(F)(F)C(F)(F)F | inactive | –
OCC(F)(F)C(F)(F)C(F)(F)C(F)(F)C(F)(F)C(F)(F)C(F)(F)C(F)(F)CO | inactive | 39.7 µM (active)
FC(F)(F)C(F)(F)C(F)(F)CC1CO1 (stereo not given) | inactive | –
OCC(F)(F)C(F)(F)C(F)(F)C(F)(F)C(F)(F)C(F)(F)CO | inactive | –
NC(=O)C(F)(F)C(F)(F)C(F)(F)C(F)F | inactive | –
